Growth data for eleven molecules are collected here from PubChem BioAssay (NCI).

Among the test systems are SK-MEL-2 melanoma; EKVX NSCLC; SN12C renal; UO-31 renal; TK-10 renal; ACHN renal; CAKI-1 renal; A498 renal; CCRF-CEM leukemia; MOLT-4 leukemia.
Test in all cases: NCI-60 one-dose screen, 48 h (100 = growth as untreated, 0 = no growth, -100 = all killed)
What all share (settings): 10 µM unless noted

SMILES strings stand for the structures. About 83,000 compounds went through this panel and 20% of them were active in at least one assay; those are over-represented in the sample as a whole.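 Note: values are percent growth. 100 is the growth of untreated cells, values between 100 and 0 indicate rising inhibition; between -100 and 0 indicates cell death.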 Unmarked numbers belong to inactive results. Calls of active or inactive are those of the source. The calls were made as follows: active = growth percent below 10; inactive = the rest.

Regarding `Nc1cc(N)c(N=Nc2ccc(S(=O)(=O)O)cc2)cc1N=Nc1ccc(-c2ccc(N=Nc3ccc(O)c(C(=O)O)c3)cc2)cc1`, the growth is 103% with SK-MEL-2 melanoma; 97.1% with EKVX NSCLC; 102% in the assay with SN12C renal; 79.8% with UO-31 renal; 142% in the assay with TK-10 renal; 99.8% with ACHN renal. In addition, the growth was 90% in the assay with CAKI-1 renal, 108% in the assay on A498 renal, 98% in the assay with CCRF-CEM leukemia and 102% in the assay with MOLT-4 leukemia.

For the molecule `CC1(C)NCCC[C@]2(C)[C@H]3C=CC4=C5C[C@](C)(CO)CC[C@]5(C)CC[C@@]4(C)[C@]3(C)CC[C@@H]12`, the growth with SK-MEL-2 melanoma was -84.9% [100 µM] (active); in the assay on EKVX NSCLC, -87.1% [100 µM] (active); in the assay on SN12C renal it was -94% [100 µM] (active); in the assay with UO-31 renal it was -98.1% [100 µM] (active); in the assay on TK-10 renal, -78.3% [100 µM] (active); in the assay on ACHN renal, -95.4% [100 µM] (active). Further, the growth in the assay with CAKI-1 renal was -96.5% [100 µM] (active); in the assay on A498 renal, -88.7% [100 µM] (active); with CCRF-CEM leukemia it was -44.1% [100 µM] (active); with MOLT-4 leukemia, -56.7% [100 µM] (active).

Take `C#C[C@]1(O)CC[C@H]2[C@@H]3CC=C4c5nc(N)sc5CC[C@]4(C)[C@H]3CC[C@@]21C`: the growth with SK-MEL-2 melanoma is 58.8%; in the assay on EKVX NSCLC, 53.7%; with SN12C renal it was 82.2%; with UO-31 renal, 90.4%; in the assay on TK-10 renal, 80.4%; in the assay on ACHN renal, 79.6%. Also, the growth in the assay with CAKI-1 renal was 54.9%; with A498 renal it was 36.4%; in the assay with CCRF-CEM leukemia, 77.7%; in the assay on MOLT-4 leukemia, 36.9%.

As to `CC1=CC[C@@H]2C(C)(C)C(=O)CC[C@@]2(C)[C@@H]1COc1ccc2ccc(=O)oc2c1`, the growth was 77% in the assay on SK-MEL-2 melanoma; 71.4% in the assay with EKVX NSCLC; 76.1% in the assay with SN12C renal; 39% in the assay with UO-31 renal; 82% in the assay on TK-10 renal; 74.2% in the assay with ACHN renal. Besides, the growth with CAKI-1 renal was 47.3%; in the assay with A498 renal, 75.3%; in the assay with CCRF-CEM leukemia, 61.9%; with MOLT-4 leukemia it was 39.1%.

As to `C=C1C(=O)O[C@H]2[C@H]1CC/C(COC(=O)NCc1ccc(Cn3c(=O)sn(-c4ccc(Cl)cc4)c3=O)cc1)=C\CC[C@@]1(C)O[C@@H]21`, the growth in the assay with SK-MEL-2 melanoma is 88.2%; in the assay on EKVX NSCLC it was 99.6%; with SN12C renal it was 70.4%; with UO-31 renal, 57.7%; in the assay on TK-10 renal, 45%; with ACHN renal, 65.5%. For the same molecule, the growth in the assay on CAKI-1 renal is 61%; in the assay on A498 renal, 107%; with CCRF-CEM leukemia it was 0.529% (active); with MOLT-4 leukemia it was 23.2%.

In the case of `CCCCCCCCCCCCCCCCCCNC(=S)N/N=C/c1ccc(OC)c(OC)c1`, the growth is 111% with SK-MEL-2 melanoma; 92.9% with EKVX NSCLC; 93.4% in the assay with SN12C renal; 77.1% in the assay with UO-31 renal; 104% in the assay on TK-10 renal; 102% in the assay with ACHN renal. Further, the growth with CAKI-1 renal was 93.9%; with A498 renal, 82.4%; with CCRF-CEM leukemia, 91.7%; with MOLT-4 leukemia, 100%.

`CC1(C)CC[C@]2(C(=O)O)CC[C@]3(C)C(=CC[C@@H]4[C@@]5(C)C/C(=C/c6cccnc6)[C@H](O)C(C)(C)[C@@H]5CC[C@]43C)[C@@H]2C1`: the growth in the assay on SK-MEL-2 melanoma was -29.9% [100 µM] (active); in the assay with EKVX NSCLC, 0.843% [100 µM] (active); in the assay with SN12C renal, 6.59% [100 µM] (active); with UO-31 renal, -57.6% [100 µM] (active); in the assay on TK-10 renal it was 1.87% [100 µM] (active); with ACHN renal, 2.77% [100 µM] (active). In addition, the growth with CAKI-1 renal was 5.69% [100 µM] (active); in the assay with A498 renal, 23.9% [100 µM]; with CCRF-CEM leukemia it was 1.37% [100 µM] (active); with MOLT-4 leukemia, 4.37% [100 µM] (active).

As for `O=[N+]([O-])c1cccc(/C=C/c2ccc3ccccc3n2)c1`, the growth with SK-MEL-2 melanoma is 68%; with EKVX NSCLC, 79.8%; in the assay with SN12C renal, 83%; with UO-31 renal it was 76.6%; in the assay on TK-10 renal it was 64.4%; in the assay on ACHN renal it was 53%. In addition, the growth in the assay with CAKI-1 renal is 78.3%; in the assay on A498 renal it was 125%; in the assay with CCRF-CEM leukemia it was 82.1%; with MOLT-4 leukemia, 75.3%.

Take `COc1cc(-c2cc(-c3ccc(Nc4ncnc5cc(Cl)ccc45)cc3)nc(N3CCCCC3)n2)cc(OC)c1OC`: the growth in the assay with SK-MEL-2 melanoma was 91%; in the assay on EKVX NSCLC it was 102%; with SN12C renal, 90.9%; with UO-31 renal, 80%; with TK-10 renal, 111%; in the assay on ACHN renal, 96.8%. Moreover, the growth was 93.1% in the assay on CAKI-1 renal, 89.5% with A498 renal, 107% with CCRF-CEM leukemia and 90.8% in the assay on MOLT-4 leukemia.

With `C#C[C@]1(O)CC[C@H]2[C@@H]3CC=C4c5nc(Nc6ccccc6[N+](=O)[O-])sc5CC[C@]4(C)[C@H]3CC[C@@]21C`, the growth with SK-MEL-2 melanoma is 56.7%; with EKVX NSCLC, 67.4%; in the assay on SN12C renal, 79.5%; in the assay with UO-31 renal, 63.1%; in the assay with TK-10 renal, 72.4%; in the assay with ACHN renal, 70.7%. In addition, the growth was 38.9% in the assay on CAKI-1 renal, 11.7% in the assay with A498 renal, 61.9% with CCRF-CEM leukemia and 43.7% with MOLT-4 leukemia.

On to `Cc1ccccc1OC(=O)c1cccc(Cl)c1`, for which the growth in the assay on SK-MEL-2 melanoma was 103%; with EKVX NSCLC, 99.2%; in the assay on SN12C renal, 110%; in the assay with UO-31 renal, 80.2%; in the assay on TK-10 renal, 108%; with ACHN renal, 107%. The growth is 109% in the assay on CAKI-1 renal, 90.5% with A498 renal, 98% with CCRF-CEM leukemia and -16.3% (active) in the assay with MOLT-4 leukemia.
